Screening results from PubChem BioAssay.
Shown are actives, neighbours in structure and some others; about 5.1% of the full set was active somewhere.
Tau fibril FP = qHTS for Inhibitors of Tau Fibril Formation, Fluorescence Polarization; K18 P301L tau heparin fibrillization, Alexa594 FP, 6 h; Microtubule-associated protein tau (Homo sapiens), P10636; 280,000 tested, 0.39% active; AID 1468, 2008; Potency, µM (top dose mostly 57.7 µM), without a hit: at the highest dose activity, negative = inhibition, hits mostly inhibitors; note: potency is the fitted concentration of half-maximal effect; nearly all actives have a fitted effect of over 55% in size
Target sequence (P10636 561-689 P618L limits assumed): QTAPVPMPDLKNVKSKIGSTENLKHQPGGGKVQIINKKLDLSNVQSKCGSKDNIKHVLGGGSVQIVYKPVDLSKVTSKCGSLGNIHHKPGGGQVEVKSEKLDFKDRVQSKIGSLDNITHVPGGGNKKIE
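Read-out: fluorescence polarization of Alexa 594-labeled tau (0.24 uM), 555 nm excitation, 632 nm emission. Mixtures held 15 uM unlabeled K18 P301L, compound and 20 uM heparin, pH 7 acetate buffer, incubated 6 hr at 37 C.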
Tau fluor cs = Counterscreen qHTS for Inhibitors of Tau Fibril Formation, Fluorescence Polarization. 280,000 tested, 0.93% active. Potency, µM (top dose mostly 57.7 µM), inactives show at the top dose activity change, negative = decrease. tau K18 P301L Alexa594 fluorescence, heparin fibrillization; note: potency is the fitted concentration of half-maximal effect; nearly all actives have a fitted effect of over 55% in size
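Human tau K18 P301L (15 uM unlabeled, 0.24 uM Alexa 594-labeled) in 100 mM sodium acetate pH 7 with 20 uM heparin, 6 hr at 37 C. ThT 30 uM added, 1 hr ambient; Alexa 594 FP and total fluorescence read at 555/632 nm.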
Tau fibril ThT = qHTS for Inhibitors of Tau Fibril Formation, Thioflavin T Binding | 270,000 tested, 2.1% active | Potency, µM (series often up to 57.4 µM), for the others: at the top dose activity, negative = inhibition, hits mostly inhibitors | Microtubule-associated protein tau (Homo sapiens), P10636 | recombinant tau K18 P301L (four-repeat tau fragment), heparin-induced fibrillization, ThT fluorescence | AID 1460, 2008; note: potency is the fitted concentration of half-maximal effect; nearly all actives have a fitted effect of over 55% in size
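Aggregation was driven by heparin (20 uM final) acting on recombinant tau […] bearing P301L in 100 mM sodium acetate pH 7; fibrils were detected with Thioflavin T.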
JMJD2E inh = qHTS Assay for Inhibitors of Human Jumonji Domain Containing 2E (JMJD2E); JMJD2E catalytic domain, FDH-coupled NADH fluorescence (FDH is formaldehyde dehydrogenase); Potency, µM (highest dose often 57.1 µM), inactives show at the top dose activity change, negative = inhibition, usual class: inhibitors; 230,000 tested, 1.6% active; active = well fitted inhibition curve with a large enough effect, not every such curve was filed as active; inconclusive = small, poorly fitted or top-dose-only effect, or another doubt; inactive = no such curve, though single readings can be large or run the other way;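 note: potency is the fitted concentration of half-maximal effect; 0% = wells with enzyme and -100% = buffer wells without enzyme; nearly all actives have a fitted effect of over 50% in size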
Target sequence (B2RXH2 1-337 limits assumed): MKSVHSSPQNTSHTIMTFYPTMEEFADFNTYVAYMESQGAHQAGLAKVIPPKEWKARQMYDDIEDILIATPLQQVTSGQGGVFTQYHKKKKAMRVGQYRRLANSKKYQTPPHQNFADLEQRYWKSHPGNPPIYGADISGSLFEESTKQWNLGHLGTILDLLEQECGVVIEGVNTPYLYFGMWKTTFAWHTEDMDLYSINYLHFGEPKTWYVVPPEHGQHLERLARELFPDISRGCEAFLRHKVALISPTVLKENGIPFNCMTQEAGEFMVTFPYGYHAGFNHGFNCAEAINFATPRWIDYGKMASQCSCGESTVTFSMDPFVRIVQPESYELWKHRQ
PNC assembly inh = High Content Assay for Compounds that inhibit the Assembly of the Perinucleolar Compartment; PC3M PTB-GFP, PNC prevalence imaging, 16 h; hits give low values; 140,000 tested, 3.1% active; activity change (PNC), negative = inhibition, % at 10 µM;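 active = readout at or below -70, meaning at least 70% loss of cells showing the perinucleolar compartment, a nuclear body marking cancer cells; inconclusive = readout between -30 and a set limit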;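 note: plate controls were DMSO wells for no effect and camptothecin positive control wells for full effect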
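Read-out is percentage of cells bearing a perinucleolar compartment, from automated 20x imaging of fixed, Hoechst-stained PC3M PTB-GFP cells. Cells were seeded 4 h, then exposed 16 h to compound (23 nl of library stock) in duplicate plates.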
NPSR antag = qHTS Assay for Antagonists of the Neuropeptide S Receptor: cAMP Signal Transduction | Potency, µM (top dose mostly 38.3 µM), inactives show at the highest dose activity change, negative = inhibition, usual class: inhibitors | CHO-NPSR cells, cAMP TR-FRET, antagonist mode | Q6W5P4 | 220,000 tested, 1% active; note: potency is the fitted concentration of half-maximal effect; nearly all actives have a fitted effect of over 50% in size
Active calls of the source: *; u = inconclusive; x = no result shown; [ ] = another dose, or the depositor's remark. Unless noted, calls come from the whole dose curve; as a rule, active = well fitted curve in the direction sought with a large enough effect; inconclusive = small, poorly fitted or top-dose-only effect, or another doubt; inactive = no such curve, though single readings can be large; an effect the other way counts as inactive or inconclusive. Unless noted, % is set by controls: 0 for no effect and ±100 for the full control effect.

SMILES | Tau fibril FP | Tau fluor cs | Tau fibril ThT | JMJD2E inh | PNC assembly inh | NPSR antag
COCCn1c(SCC(=O)Nc2nnc(C)s2)nnc1-c1cc2ccccc2cc1O | -2% | -14% | -7% | 3% | -91* | u
O=C(CSc1nccn1Cc1ccco1)Nc1cc(C(F)(F)F)ccc1Cl | 4% | -24% | -16% | x | x | x
CNS(=O)(=O)c1cccc(C(=O)OCC(=O)N(CCC#N)c2ccccc2)c1 | 8% | 3% | 4% | 2% | x | 11%
CCCN1CCC(=NNc2ccc(S(=O)(=O)N3CCOCC3)cc2[N+](=O)[O-])CC1 | 4% | -11% | 0% | 2% | u | 24%
O=C(Nc1ccc2oc(=O)ccc2c1)c1cc2ccccc2o1 | 3% | -3% | 3% | -5% | -119* | 2%
CCOc1ccc(NC(=S)/C(=C(\[O-])c2ccc(C)c([N+](=O)[O-])c2)[n+]2ccccc2)cc1 | 10% | -25% | 25µM* | -7% | u | -22%[46.1 µM]
COc1cc2c(cc1OC)n(CC(=O)Nc1ccc(C)cc1C)c(=O)n1nc(-c3ccccc3)nc21 | -17% | -7% | -4% | x | x | x
COCC(C)NC(=O)c1cc(-c2ccc(OC)c(OC)c2)on1 (centres undefined) | -4% | -14% | -14% | 5% | -83* | -7%[46.1 µM]
CCOC(=O)/C(C#N)=C\c1cccnc1 | -7% | 1% | 1% | 1% | x | 15%
Cc1ccc(-c2nc(S(=O)(=O)c3ccc(C)cc3)c(N3CCCCC3)o2)cc1 | -3% | -4% | -19% | x | x | x
COc1ccnc(CSC(N)=Nc2cccc(C(F)(F)F)c2)c1 | u | u | 18µM* | u | 18 | -21%
O=C(NCc1ccc2c(c1)CCN2C(=O)c1ccncc1)c1ccc(Cl)cc1 | -7% | -9% | 2% | x | x | x
CCOc1ccccc1NC(=O)CSc1cc(=O)n(CC)c2ccccc12 | -2% | -11% | -15% | x | x | x
Cc1cccc(N2C(S)=C(C#N)C(=O)NC2c2cccs2)c1 (centres undefined) | u | -29% | 32µM* | -15% | -84* | -10%
CCOC(=O)c1sc2nc(-c3ccccc3)ccc2c1N | 12% | -11% | 1% | u | -30 | 7%
O=C(NCc1ccc(Cl)cc1)C1CCCN(c2nc3ccccc3n3cccc23)C1 (centres undefined) | 2% | -25% | -6% | x | x | x
COC(=O)c1cccc(NC(=O)NC(=O)c2ccccc2Cl)c1 | -15% | -7% | -2% | 4% | x | -14%
Cc1nc(CCN2C(=O)c3ccccc3C2=O)cs1 | 5% | -2% | -2% | 5% | -111* | 1%[46.1 µM]
CCOC(=O)c1cnc2ccc(C)cc2c1Nc1ccc(N2CCOCC2)cc1 | u | u | 28µM* | -5% | -20 | u
Cc1ccc2occ(CC(=O)Nc3ccc(S(=O)(=O)N4CCC(C)CC4)cc3)c2c1 | 8.9µM* | u | 5% | x | x | x
COc1ccc(/C=N/NC(=O)c2cccc([N+](=O)[O-])c2)cc1OS(=O)(=O)c1ccccc1 | -4% | 14µM*[quencher] | -13% | -5% | 5 | -16%[46.1 µM]
COc1ccc2c(c1)c1c(c(=O)n(-c3cccc(Cl)c3)c(=O)n1CC(=O)NCC1CCCO1)n2C (centres undefined) | 1% | 6% | 13% | x | x | x
CC(=O)c1ccc2c(c1)N(CCCN(C)C)c1ccccc1S2 | x | x | x | -1%[25.5 µM] | x | x
CCOc1ccc(-n2c(=S)sc3c(=O)[nH]c(SCC(=O)NC(C)CC)nc32)cc1 (centres undefined) | -6% | -10% | -13% | 0% | -83* | -19%[46.1 µM]
C=CCn1c(=S)[nH]c2sc3c(c2c1=O)CCC3 | -2% | -2% | 2% | 13% | -109* | -12%
SMILES | Tau fibril FP | Tau fluor cs | Tau fibril ThT | JMJD2E inh | PNC assembly inh | NPSR antag
COc1ccc(C2NC(=O)NC3=C2CCc2ccccc23)cc1 (centres undefined) | u | -19% | 25µM* | u | -6 | -20%[46.1 µM]
CC(=O)c1ccc2c(c1)N(C)c1ccccc1S2 | 13% | u | 10µM* | 6% | -5 | -7%[46.1 µM]
O=C(NCCn1cc(SCc2ccc(F)cc2)c2ccccc21)c1cccs1 | -5% | 7.9µM*[quencher] | u | x | x | x
CCOC(=O)c1c(NC(=O)CSc2nc(-c3ccc(OC)cc3)cc(C(F)(F)F)n2)sc(C)c1C | u | -18% | u | x | x | x
CCOc1ccccc1C(=O)Nc1ccccc1C(N)=O | 0% | -10% | -5% | -23% | -10 | 5%[46.1 µM]
Cn1c[n+](C)cc1-c1ccc(/C(N)=N/O)cc1 | -4% | -4% | 1% | u | -80* | 14%
COc1ccc(/C=C/C=C2\N=C(SC)SC2=O)cc1 | u | -29% | 4µM* | 0% | 35 | -3%
COc1ccc2ccccc2c1/C=N/O | 6% | 11% | -6% | u | -108* | 4%[46.1 µM]
CCCOc1ccc(/C=C2\SC(=S)N(CC3CCCO3)C2=O)cc1 (centres undefined) | -5% | -10% | u | 12% | 26 | -18%
N#C/C(=C(/O)c1ccco1)c1nc2ccccc2s1 | 11% | -17% | u | 6% | 101 | 36%
CCN1/C(=N\N)c2cccc3cccc1c23 | 6% | u | 7.9µM* | 9% | x | -3%
Cc1cc(C)nc(SCSc2nc(C)cc(C)n2)n1 | -1% | 5% | -4% | -17% | 7 | -2%[46.1 µM]
Cc1cc(C)cc(-n2ccn(Cc3ccc(F)cc3)c(=O)c2=O)c1 | u | -23% | u | x | x | x
Cc1ccc(NC(=O)c2cnn3c(C(F)F)cc(-c4ccccc4)nc23)c(C)c1 | -3% | -5% | -7% | x | x | x
Nc1nc(-c2ccccc2)c(-c2ccccc2)s1 | 12% | u | -4% | -8% | 85 | -2%[46.1 µM]
COc1ccc2c(c1)OC(=O)CC2c1ccc2c(c1)OCO2 (centres undefined) | 1%[81.3 µM] | u | -18%[81.4 µM] | x | x | x
CCOC(=O)c1[nH]c2ccccc2c1NC(=O)CCN1CC(C)OC(C)C1 (centres undefined) | 1% | -7% | -4% | u | 25 | -4%[46.1 µM]
